An excerpt weighted towards active compounds, which were near 3.1% of everything screened.
MBD2 inh: inhibitors of MBD2 binding to methylated DNA, primary screen, biochemical, TR-FRET, DNA-binding domain, human; Methyl-CpG-binding domain protein 2 (Homo sapiens), Q9UBB5; inhibition, % at 4.4 µM; 0.31% of 370,000 active; MBD2 binding to methylated oligonucleotide; in the data active = inhibition above about 13%
Target sequence (Q9UBB5 whole entry, looked up, the tested form may be a part): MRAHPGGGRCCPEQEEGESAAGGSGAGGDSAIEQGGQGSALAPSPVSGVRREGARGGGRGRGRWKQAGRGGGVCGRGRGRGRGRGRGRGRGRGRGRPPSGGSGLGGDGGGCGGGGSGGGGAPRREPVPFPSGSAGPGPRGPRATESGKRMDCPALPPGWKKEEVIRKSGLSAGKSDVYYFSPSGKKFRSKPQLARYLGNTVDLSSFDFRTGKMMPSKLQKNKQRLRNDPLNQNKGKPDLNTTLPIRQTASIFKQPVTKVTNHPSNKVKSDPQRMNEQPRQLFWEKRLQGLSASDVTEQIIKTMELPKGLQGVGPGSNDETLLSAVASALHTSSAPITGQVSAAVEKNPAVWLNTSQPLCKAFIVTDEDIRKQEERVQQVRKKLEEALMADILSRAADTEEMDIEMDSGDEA
UHRF1 MBD2 ctr: UHRF1 methylated DNA binding inhibitors, primary screen, counter-screen for MBD2 inhibitor project, biochemical, TR-FRET, human UHRF1, single concentration. 0.75% of 370,000 active. inhibition, % at 4.4 µM. AID 687016, 2013. UHRF1 binding to methylated oligo; in the data active = inhibition above about 21%;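 note: UHRF1 SRA domain binding a hemimethylated CpG hairpin DNA probe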
Neddylation inh: inhibitors of cullin neddylation, primary screen, biochemical, TR-FRET, uHTS, NAE and Ubc12; NEDD8-conjugating enzyme Ubc12 (Homo sapiens) + NEDD8-activating enzyme E1 regulatory …; calls only at 25 µM; 0.58% of 360,000 active; in the data active = inhibition above about 36%
LEDGF integ inh: blockers of LEDGF/p75-dependent integrase strand transfer – biochemical, TR-FRET, high throughput, primary screen; HIV-1 integrase (with human LEDGF/p75); TR-FRET IN-LEDGF/p75 DNA integration, Eu/Cy5; inhibition, % at 3.7 µM; 0.64% of 370,000 active; AID 743269, 2014;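 active = inhibition above the screen-wide mean plus 3 SD, cut at about 13% in these data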;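 note: signal is the Cy5 over europium emission ratio at 671 and 618 nm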
Rin1-Abl PPI inh: inhibitors of Rin1-Abl protein binding, primary screen, biochemical, TR-FRET; inhibition, % at 7.35 µM; 0.4% of 360,000 active; AID 588664, 2011; in the data active = inhibition above about 5%, passing the limit was not always enough
KLK7 zymogen act: proKLK7 zymogen activators, primary screen, biochemical, fluorescence intensity. Kallikrein-7 (Homo sapiens), P49862. purified proKLK7, EDANS-DABCYL substrate fluorescence; 100% is mature enzyme control, 0% vehicle. 0.9% of 370,000 active. activation, % at 7 µM;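 active = activation above the mean of all tested compounds plus 3 SD, computed per campaign excluding outliers beyond control limits, cut at about 13% in these data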
Target sequence (P49862 whole entry, looked up): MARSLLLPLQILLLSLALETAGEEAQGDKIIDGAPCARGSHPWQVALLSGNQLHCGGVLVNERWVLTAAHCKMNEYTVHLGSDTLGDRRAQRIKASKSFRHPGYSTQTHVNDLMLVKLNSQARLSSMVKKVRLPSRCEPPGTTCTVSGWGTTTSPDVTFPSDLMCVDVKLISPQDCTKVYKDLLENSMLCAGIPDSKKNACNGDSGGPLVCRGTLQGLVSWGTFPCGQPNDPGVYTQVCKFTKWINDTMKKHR
Numbers stand for hits.

For O=C(C=Cc1ccccc1)CC(c1ccccc1)N1CCOCC1 (stereo not drawn) the results were MBD2 inh inactive, UHRF1 MBD2 ctr inactive, Neddylation inh inactive, LEDGF integ inh inactive, Rin1-Abl PPI inh inactive and KLK7 zymogen act inactive.
`Cc1cc(C)c2nc(NNC(=O)c3ccc(S(=O)(=O)N4CCCC(C)C4)cc3)sc2c1` (stereo not drawn) gave MBD2 inh inactive, UHRF1 MBD2 ctr inactive, Neddylation inh inactive, LEDGF integ inh inactive, Rin1-Abl PPI inh inactive and KLK7 zymogen act inactive.
`CC(C(=O)NCCCc1ccccc1)n1cccc1C(=O)c1ccccc1` (stereo not drawn) gave MBD2 inh inactive, UHRF1 MBD2 ctr inactive, Neddylation inh inactive, LEDGF integ inh inactive, Rin1-Abl PPI inh inactive and KLK7 zymogen act inactive.
`NS(=O)(=O)c1ccc(-c2ccc(/C=C3\SC(=S)N(C4CCS(=O)(=O)C4)C3=O)o2)cc1` (stereo not drawn) gave MBD2 inh inactive, UHRF1 MBD2 ctr inactive, Neddylation inh inactive, LEDGF integ inh inactive, Rin1-Abl PPI inh inactive and KLK7 zymogen act inactive.
`CCOC(=O)CC1CCCCN1C(=O)c1cc(COc2cccc3cnccc23)on1` (stereo not drawn) gave MBD2 inh inactive, UHRF1 MBD2 ctr inactive, Neddylation inh active, LEDGF integ inh inactive, Rin1-Abl PPI inh inactive and KLK7 zymogen act inactive.
Screening COC(=O)CCCn1nc(NC(=O)c2ccco2)cc1C returned MBD2 inh inactive, UHRF1 MBD2 ctr inactive, Neddylation inh inactive, LEDGF integ inh inactive, Rin1-Abl PPI inh inactive and KLK7 zymogen act inactive.
`CN(CCC#N)C(=O)COC(=O)c1c2c(nc3ccccc13)/C(=C/c1ccco1)CC2` gave MBD2 inh 64, UHRF1 MBD2 ctr 86, Neddylation inh inactive, LEDGF integ inh 79, Rin1-Abl PPI inh inactive and KLK7 zymogen act inactive.
For Cn1c(=O)c2c(nc(NNC(=O)C(F)(F)F)n2C)n(C)c1=O the results were MBD2 inh inactive, UHRF1 MBD2 ctr inactive, Neddylation inh inactive, LEDGF integ inh inactive, Rin1-Abl PPI inh inactive and KLK7 zymogen act inactive.
Screening CCOc1ccc(NC(=O)Nc2ccc3nsnc3c2)cc1 returned MBD2 inh inactive, UHRF1 MBD2 ctr inactive, Neddylation inh inactive, LEDGF integ inh inactive, Rin1-Abl PPI inh inactive and KLK7 zymogen act inactive.
For Cc1c(C)c2ccc(OCC(=O)NCCN3CCOCC3)c(C)c2oc1=O the results were MBD2 inh inactive, UHRF1 MBD2 ctr inactive, Neddylation inh active, LEDGF integ inh inactive, Rin1-Abl PPI inh inactive and KLK7 zymogen act inactive.
For S=C(SCc1cc(Cl)cc2c1OCOC2)N1CCSCC1 the results were MBD2 inh inactive, UHRF1 MBD2 ctr inactive, LEDGF integ inh inactive and KLK7 zymogen act inactive.
Screening CC(C)C(C(=O)NC1CCCC1)N(CC1CCCO1)C(=O)CNS(=O)(=O)c1ccc(F)cc1 (stereo not drawn) returned MBD2 inh inactive, UHRF1 MBD2 ctr 28, Neddylation inh inactive, LEDGF integ inh inactive, Rin1-Abl PPI inh inactive and KLK7 zymogen act inactive.
CCS(=O)(=O)Nc1ccc(-c2nnc(SCC(=O)OC)o2)cc1 was read as MBD2 inh inactive, UHRF1 MBD2 ctr inactive, Neddylation inh inactive, LEDGF integ inh inactive, Rin1-Abl PPI inh inactive and KLK7 zymogen act inactive.
Screening CN1CCN(C(=S)C(=O)Nc2ccccc2)CC1 returned MBD2 inh inactive, UHRF1 MBD2 ctr 22, Neddylation inh inactive, LEDGF integ inh inactive, Rin1-Abl PPI inh inactive and KLK7 zymogen act inactive.
Cc1occc1-c1nnc(SCC(=O)NCCc2ccccc2)n1Cc1ccccc1 was read as MBD2 inh inactive, UHRF1 MBD2 ctr inactive, Neddylation inh inactive, LEDGF integ inh inactive, Rin1-Abl PPI inh inactive and KLK7 zymogen act inactive.
Screening COc1ccc(N2CC(C(=O)Nc3ncccc3C)CC2=O)cc1 (stereo not drawn) returned MBD2 inh inactive, UHRF1 MBD2 ctr 27, Neddylation inh inactive, LEDGF integ inh inactive, Rin1-Abl PPI inh inactive and KLK7 zymogen act inactive.
For O=C(COc1ccc(Cl)cc1)OCC(=O)N1CCCC1 the results were MBD2 inh inactive, UHRF1 MBD2 ctr inactive, Neddylation inh inactive, LEDGF integ inh inactive, Rin1-Abl PPI inh inactive and KLK7 zymogen act inactive.
For CCOc1ccc(C2C(C#N)=C(N)Oc3nc[nH]c(=O)c32)cc1 (stereo not drawn) the results were MBD2 inh inactive, UHRF1 MBD2 ctr inactive, Neddylation inh inactive, LEDGF integ inh inactive, Rin1-Abl PPI inh inactive and KLK7 zymogen act inactive.
Screening Nc1cccc2c(O)cc(S(=O)(=O)O)cc12 returned Neddylation inh inactive and Rin1-Abl PPI inh inactive.
`COC(=O)c1ccc2nc(C3CCCCC3)c(Cc3ccc(OC)cc3C)n2c1` gave MBD2 inh inactive, UHRF1 MBD2 ctr 21, Neddylation inh inactive, LEDGF integ inh inactive, Rin1-Abl PPI inh inactive and KLK7 zymogen act inactive.
For Cc1cc(C)cc(NC(=S)Nc2cccc3ccccc23)c1 the results were MBD2 inh inactive, UHRF1 MBD2 ctr 66, Neddylation inh inactive, LEDGF integ inh inactive, Rin1-Abl PPI inh inactive and KLK7 zymogen act inactive.
COC(=O)c1ccc2nc(-c3ccco3)c(Cc3cccc(F)c3)n2c1 was read as MBD2 inh inactive, UHRF1 MBD2 ctr inactive, Neddylation inh inactive, LEDGF integ inh inactive, Rin1-Abl PPI inh inactive and KLK7 zymogen act inactive.
For O=C(CCCCC(=O)NCc1cccs1)NCc1cccs1 the results were MBD2 inh inactive, UHRF1 MBD2 ctr 23, Neddylation inh inactive, LEDGF integ inh inactive, Rin1-Abl PPI inh inactive and KLK7 zymogen act inactive.
c1ccc(CSc2nnc(-c3ccco3)n2Cc2ccco2)cc1 was read as MBD2 inh inactive, UHRF1 MBD2 ctr inactive, Neddylation inh inactive, LEDGF integ inh inactive, Rin1-Abl PPI inh inactive and KLK7 zymogen act inactive.
Screening Cc1nnc(N2CCCC(C(=O)NCc3ccc(OC(C)C)cc3)C2)c2nn(-c3ccccc3)c(C)c12 (stereo not drawn) returned MBD2 inh inactive, UHRF1 MBD2 ctr inactive, LEDGF integ inh inactive, Rin1-Abl PPI inh 32 and KLK7 zymogen act inactive.
For CCC(C)(C)NC(=O)C(c1ccc(C)cc1)N(CC1CCCO1)C(=O)CCC(=O)Nc1ccccn1 (stereo not drawn) the results were MBD2 inh inactive, UHRF1 MBD2 ctr 33, Neddylation inh inactive, LEDGF integ inh inactive, Rin1-Abl PPI inh inactive and KLK7 zymogen act inactive.
`CC(NC(=O)OCc1ccccc1)C(=O)Oc1cc2oc(=O)cc(-c3ccccc3)c2cc1Cl` (stereo not drawn) gave MBD2 inh inactive, UHRF1 MBD2 ctr inactive, LEDGF integ inh inactive, Rin1-Abl PPI inh inactive and KLK7 zymogen act 24.
COC(=O)c1ccc(OC(=O)c2ccccc2F)cc1 was read as MBD2 inh inactive, UHRF1 MBD2 ctr inactive, LEDGF integ inh inactive and KLK7 zymogen act inactive.
